Screening data (PubChem BioAssay)
MARV entry inh – Marburg virus entry inhibition; Potency, µM (doses to about 37.8 µM), inactives show top-dose activity change, negative = inhibition, most hits filed as inhibitors; Marburg virus pseudotyped entry inhibition, cell reporter; 300,000 tested, 1.8% active; calls by dose curve; tested in HEK293 cells; further: potency means the concentration at half of the fitted maximal effect; on the % scale 0 is the no-effect control and ±100 the full control effect
Pf growth 48h – P. falciparum growth inhibition at 48 hours (one generation) | P. falciparum luciferase growth in erythrocytes, 48 h | Potency, µM (top dose mostly 28.7 µM), for inactives: at the top dose activity change, negative = inhibition, usual class: inhibitors | 310,000 tested, 5.9% active; further: potency means the concentration at half of the fitted maximal effect; on the % scale 0 is the no-effect control and ±100 the full control effect
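Erythrocytes infected with P. falciparum carrying an integrated firefly luciferase reporter (2% hematocrit, 0.1% parasitemia final) were exposed to compounds in RPMI 1640 with 0.5% Albumax at 37 C, 5% CO2. Growth inhibition was scored as reduced luminescence.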
Pf growth 96h – inhibits malaria parasite growth, 96 h | P. falciparum luciferase reporter growth, 96 h | Potency, µM (doses to about 28.7 µM), inactives show at the top dose activity change, negative = inhibition, most hits filed as inhibitors | 320,000 tested, 6.9% active | AID 504834; further: potency means the concentration at half of the fitted maximal effect; on the % scale 0 is the no-effect control and ±100 the full control effect
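Erythrocytes infected with luciferase-expressing P. falciparum were dispensed at 2% hematocrit and 0.05% parasitemia (final), then incubated with compounds 96 hours at 37 C in 5% CO2. Luminescence after detection reagent addition reported growth.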
Lassa entry inh – Lassa virus entry inhibition. 300,000 tested, 1.2% active. Potency, µM (titrated, usually from 37.9 µM), inactives show at the highest dose activity change, negative = inhibition, usual class: inhibitors. Lassa virus pseudotype entry inhibition, cell reporter; calls by dose curve; tested in HEK293 cells; further: potency means the concentration at half of the fitted maximal effect; on the % scale 0 is the no-effect control and ±100 the full control effect; nearly all actives have a fitted effect of over 50% in size
Cycloheximide cs – counter-screen hit for Shiga toxin inhibitors, cycloheximide; cell reporter, cycloheximide protein synthesis inhibition counterscreen; max response, %; 300,000 tested, 12% active; AID 2314; in the data active means max response mostly above about 13%, no sharp cut-off; inactive means mostly below about 14%; further: read at 38.3 µM for the half of the compounds with a filed dose; 0% is about no effect
Shiga toxin inh – inhibitors of Shiga toxin in Vero cells | inhibition, % at 38.7 µM | Vero cells, Shiga toxin protein synthesis inhibition reporter | 290,000 tested, 9.2% active; in the data active means inhibition mostly above about 28%, no sharp cut-off; inactive means mostly below about 43%; further: 0% is about no effect
Numbers without * were called inactive; [ ] = another dose, or the depositor's remark. In the library only some 19% were active in any assay of this set; here they are far more common. Unless noted, the call rests on the fitted dose curve; in most records, active means well fitted inhibition curve with a large enough effect; inconclusive means small, poorly fitted or top-dose-only effect, or another doubt; inactive means no such curve, though single readings can be large or run the other way.

Cc1ccc(-c2nc3cc(Br)cnc3nc2-c2ccc(C)cc2)cc1 was read as MARV entry inh 3.2µM*, Pf growth 48h inconclusive, Pf growth 96h 15µM*, Lassa entry inh inconclusive, Cycloheximide cs -1 and Shiga toxin inh 4.
`CCc1ccc(-n2c(SCC(=O)NC3CCS(=O)(=O)C3)nc3ccccc3c2=O)cc1` (stereo not drawn) gave Pf growth 48h -19% and Pf growth 96h inconclusive.
CN(CC(=O)Nc1ccccc1Cl)C1CCCCC1 was read as MARV entry inh -27%, Pf growth 48h 32%, Pf growth 96h inconclusive, Lassa entry inh -3%, Cycloheximide cs 7 and Shiga toxin inh 15.
Screening CC(=O)Cn1c(CN2CCCCC2)nc2ccccc2c1=O returned Pf growth 48h 10µM*, Pf growth 96h 12%, Cycloheximide cs -1 and Shiga toxin inh -9.
`CCCC(=O)OCCNc1cc(SCc2ccco2)c2nonc2c1[N+](=O)[O-]` gave MARV entry inh inconclusive, Pf growth 48h -19%, Pf growth 96h inconclusive, Lassa entry inh inconclusive, Cycloheximide cs -1 and Shiga toxin inh 1.
C=CCNC(=S)Nc1sc2c(c1C(=O)OCC)CCN(C(=O)OCC)C2 was read as MARV entry inh inconclusive, Pf growth 48h 13µM*, Pf growth 96h inconclusive, Lassa entry inh inconclusive, Cycloheximide cs -1 and Shiga toxin inh 24.
For C/C(=N/NC(=O)c1ccc(C)s1)c1cccc(NC(=O)COc2ccc(Cl)cc2Cl)c1 the results were MARV entry inh inconclusive, Pf growth 96h 15%, Lassa entry inh -25%, Cycloheximide cs 1 and Shiga toxin inh 6.
COc1ccc2oc(-c3ccc(C)c(NC(=O)COc4cc(C)cc(C)c4)c3)nc2c1 was read as MARV entry inh -14%[46.1 µM] and Lassa entry inh -2%[46.1 µM].
For O=C(NNS(=O)(=O)c1ccc(F)cc1)C1CCN(Cc2cccc(F)c2)CC1 the results were MARV entry inh 4%, Pf growth 48h 4%, Pf growth 96h -26%, Lassa entry inh 1%, Cycloheximide cs -1 and Shiga toxin inh 18.
`Cc1ccn2cc(-c3cccc(NS(C)(=O)=O)c3)nc2c1` gave MARV entry inh -26%[46.1 µM], Pf growth 48h 142%, Pf growth 96h 38%, Lassa entry inh inconclusive, Cycloheximide cs 60* and Shiga toxin inh 59*.
`COc1cc(NC(=O)c2cccs2)c(C(=O)OCC(=O)c2cc(C)n(-c3ccccc3)c2C)cc1OC` gave MARV entry inh 3.5µM*, Pf growth 48h inconclusive, Pf growth 96h inconclusive, Lassa entry inh inconclusive, Cycloheximide cs 43* and Shiga toxin inh 66*.
CS(=O)(=O)N1CCC(NC(=O)Cc2ccccc2)CC1 was read as MARV entry inh 7%, Pf growth 48h 15%, Lassa entry inh 19%, Cycloheximide cs 8 and Shiga toxin inh -8.
`O=C(Cn1c(-c2ccco2)nc2ccccc21)N1CCCCC1` gave MARV entry inh 0%, Pf growth 48h -2%, Pf growth 96h 31%, Lassa entry inh 4%, Cycloheximide cs 9 and Shiga toxin inh -8.
Screening O=C(COC(=O)c1cccc([N+](=O)[O-])c1)NCc1ccc2c(c1)OCO2 returned MARV entry inh 0%, Pf growth 48h 10%, Pf growth 96h -21%, Lassa entry inh 26%, Cycloheximide cs -5 and Shiga toxin inh -11.
O=S(=O)(c1ccc2c(c1)nc1n2CCC1)N1CCOCC1 was read as MARV entry inh 23%, Pf growth 48h -15%, Pf growth 96h -16%, Lassa entry inh 0%, Cycloheximide cs -6 and Shiga toxin inh 11.
CC(C)(CC(=O)O)CC(=O)N1CCCN(c2nc3ccc(Cl)cc3s2)CC1 was read as MARV entry inh -10%, Pf growth 48h 6%, Pf growth 96h 1%, Lassa entry inh 4%, Cycloheximide cs 16* and Shiga toxin inh 67*.
For CCOc1ccccc1NC(=O)C1CCN(c2ccc(S(=O)(=O)N3CCCC3)cc2)CC1 the results were MARV entry inh 4%, Pf growth 48h 4.7µM*, Pf growth 96h -23%[5.75 µM], Lassa entry inh -10%, Cycloheximide cs -4 and Shiga toxin inh 1.
Screening Cc1c(NC(=O)CN2CCN(c3ccc([N+](=O)[O-])cc3)CC2)c(=O)n(-c2ccccc2)n1C returned MARV entry inh 13%[46.1 µM], Pf growth 48h -24%, Pf growth 96h -19%, Lassa entry inh 1%, Cycloheximide cs 15 and Shiga toxin inh -3.
O=C(CCc1nc2ccccc2s1)NCc1ccccc1F was read as Pf growth 48h 26%, Pf growth 96h 24%, Cycloheximide cs 20 and Shiga toxin inh 27.
`O=S(=O)(NCc1ccccc1F)c1cccc(S(=O)(=O)N2CCOCC2)c1` gave MARV entry inh -11%, Pf growth 48h 8.3µM*, Pf growth 96h 63%, Lassa entry inh -6%, Cycloheximide cs -1 and Shiga toxin inh 3.
For COC(=O)c1cc(NC(=S)Nc2cc(Cl)cc(Cl)c2)cc(C(=O)OC)c1 the results were MARV entry inh 23%, Pf growth 48h inconclusive, Pf growth 96h 21%, Lassa entry inh -1%, Cycloheximide cs -3 and Shiga toxin inh -1.
`Cc1cc(C(=O)Nc2ccc(C(=O)O)cc2)c(C)o1` gave MARV entry inh 7%[46.1 µM], Pf growth 48h 40%, Pf growth 96h -24%, Lassa entry inh 9%[46.1 µM], Cycloheximide cs 6 and Shiga toxin inh 9.
Screening CC(C)NC(=O)/C(C#N)=C/c1ccc2c(c1)OCCO2 returned MARV entry inh 11%, Pf growth 48h -4%, Pf growth 96h 13%, Lassa entry inh 19%, Cycloheximide cs 22* and Shiga toxin inh 85*.
For Cc1nn(C(C)(C)C)c(OC(=O)c2cccs2)c1S(=O)(=O)c1ccccc1 the results were MARV entry inh inconclusive, Pf growth 48h 1%, Lassa entry inh 11µM*, Cycloheximide cs -2 and Shiga toxin inh -2.
For O=C(Nc1ncc2c(n1)CC(c1ccc(Cl)cc1)CC2=O)c1ccco1 (stereo not drawn) the results were MARV entry inh 10%[46.1 µM], Pf growth 48h 10%, Pf growth 96h 30%, Cycloheximide cs -10 and Shiga toxin inh -2.
`COc1ccc(NC(=O)Nc2nc3c(s2)CCCC3)cc1` gave MARV entry inh 0%, Pf growth 48h 97%, Pf growth 96h 13%, Lassa entry inh inconclusive, Cycloheximide cs 19* and Shiga toxin inh 16.
O=C(c1cccc([N+](=O)[O-])c1)N1CCc2ccccc21 was read as Pf growth 48h -1%, Pf growth 96h 24%, Cycloheximide cs 0 and Shiga toxin inh 11.
Screening CCOC(=O)c1c(C)[nH]c(C)c1S(=O)(=O)N1CCCC(C(=O)Nc2ccc(C)cn2)C1 (stereo not drawn) returned Lassa entry inh 3%[46.1 µM].
`CCOC(=O)N/N=C/c1ccc(F)cc1` gave MARV entry inh 5%, Pf growth 48h 59%, Pf growth 96h 63%, Lassa entry inh 12%, Cycloheximide cs 39* and Shiga toxin inh 70*.
